High-throughput results deposited in PubChem by National Center for Advancing Translational Sciences (NCATS).
HT1080NT lethal: kills 2HG-producing HT-1080-NT fibrosarcoma cells; Potency, µM (titrated, usually from 46.1 µM), inactives show at the highest dose activity, negative = less viability, hits mostly cytotoxic; hit rate 1.6% among 360,000; HT-1080-NT fibrosarcoma viability, CellTiter-Glo ATP luminescence, 48 h;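 also: NT is the 2HG producing partner of a matched IDH1 knockdown line; potency is read from the fitted curve at half-maximal effect; 0% = DMSO-treated cells and -100% = media-only wells without cells; nearly all actives have a fitted effect of over 55% in size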
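Compounds were tested in concentration-response format on HT-1080-NT cells for 48 hours at 37 degrees C. Cell viability came from CellTiter-Glo luminescence; curves were classified by r2, response magnitude and activity.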
IL-1B inflam inh: inhibitors of inflammasome signaling (IL-1 beta secretion). THP-1 LPS/ATP IL-1B secretion, AlphaLISA, 16 h; stronger effect = lower value. activity change, % at 57.5 µM. hit rate 4.7% among 360,000. AID 743279; in the data active = activity change below about -50%; inconclusive = mostly about -30% to -49%
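Secreted IL-1B measured by AlphaLISA bead assay after 16 h compound exposure of THP-1 cells; compounds (final up to 57.5 uM) added 1 h before LPS (250 ng/mL) and ATP (1.25 mM) stimulation; lower signal means less secretion.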
KB-V1 MDR tox: kills drug-selected multidrug resistant KB-V1 cells; KB-V1 MDR cells viability, CellTiter-Glo, 72 h; Potency, µM (top dose mostly 46.1 µM), actives largely listed as cytotoxic; hit rate 3.4% among 400,000; AID 1347076; also: potency is read from the fitted curve at half-maximal effect; nearly all actives have a fitted effect of over 60% in size
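Cytotoxicity via CellTiter-Glo luminescence after 72 h compound exposure at 37 degrees C. Cells: drug-selected KB-V1 line, DMEM phenol-red free plus 10% FBS. Compounds tested at multiple concentrations; normalized data fitted to concentration-effect curves.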
KB-3-1 cytotox: kills parental KB-3-1 adenocarcinoma cells; KB-3-1 viability, CellTiter-Glo ATP luminescence, 72 h; Potency, µM (titrated, usually from 46.1 µM), most hits filed as cytotoxic; hit rate 1.4% among 400,000; also: potency is read from the fitted curve at half-maximal effect; nearly all actives have a fitted effect of over 60% in size
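72 h, 37 °C compound treatment of KB-3-1 parental cells; CellTiter-Glo added, 10 min, luminescence read. Data corrected against DMSO-only plates and normalized before curve fitting.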
HT1080 IDH1KD tx: HT-1080 IDH1 knockdown cell toxicity (counter line); HT-1080 IDH1 knockdown viability, ATP luminescence, 48 h; Potency, µM (top dose mostly 46.1 µM), for the others: top-dose activity, negative = toxicity, most hits filed as cytotoxic; hit rate 2% among 360,000;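 also: potency is read from the fitted curve at half-maximal effect; 0% = DMSO wells and -100% = cell-free medium wells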
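Knockdown cells (IDH1KD HT-1080) received compounds 2 h after plating at 750 cells/well and were kept 48 h at 37 °C in 5% FBS RPMI. A CellTiter-Glo luminescence read gave % activity for curve fitting.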
Starred values were filed as active, the others as inactive; i = inactive; ? = inconclusive; / = no result shown. An excerpt weighted towards active compounds, which were near 8.8% of everything screened. Unless noted, calls follow the shape of the dose curve; as a rule, active = well fitted curve in the direction sought with a large enough effect; inconclusive = small, poorly fitted or top-dose-only effect, or another doubt; inactive = no such curve, though single readings can be large; an effect the other way counts as inactive or inconclusive. Unless noted, % is scaled to controls: 0 for no effect and ±100 for the full control effect.

SMILES	HT1080NT lethal	IL-1B inflam inh	KB-V1 MDR tox	KB-3-1 cytotox	HT1080 IDH1KD tx
O=Nc1c(O)[nH]c2ccc(Cl)cc12	-9%	-72*	?	?	-12%
CC(NC(=S)Nc1ccc(OC(F)F)c(Cl)c1)C(C)(C)C (configuration not stated)	?	-96*	?	?	?
CN1CCCN(S(=O)(=O)c2cccc(C(F)(F)F)c2)c2nc3ccccc3nc21	-5%	0	i	i	1%
Cc1ccc(C(=O)c2c(N)c(C(=O)Nc3ccccc3Cl)c3ccccn23)cc1	/	/	i	i	/
Cc1cc(C)cc(N(CC(=O)N2CCOCC2)S(=O)(=O)c2ccccc2)c1	18%	33	?	i	17%
C/C(CC(=O)Nc1ccccn1)=N\NC(=O)c1ccc2ccccc2c1	-3%	37	i	i	-16%
CC(=O)C(Sc1nnnn1-c1ccccc1)C(C)=O	10%	11	i	i	14%
CC1CCN(C2=C(NS(=O)(=O)c3ccccc3)C(=O)c3ccccc3C2=O)CC1	-27%	-74*	i	i	?
CC(C)(C)NC(=O)COC(=O)c1ccc(Cl)c(S(N)(=O)=O)c1	18%	26	i	i	12%
O=C(NC1(C(F)(F)F)N=C(c2ccccc2)NC1=O)c1ccc(Cl)cc1Cl (configuration not stated)	2%	-14	18µM*	i	-11%
N#Cc1ccccc1CSCCNC(=O)Cc1c(F)cccc1Cl	0%	-2	i	i	13%
O=C(Nc1ccc(F)cc1F)c1sccc1SCc1cccc(C(F)(F)F)c1	10%	-27	16µM*	i	1%
CN1c2ccccc2Oc2nnc(Cl)cc21	12%	-52*	i	i	2%
CCC(Sc1nc2sc(C(=O)OC)c(C)c2c(=O)n1N)C(=O)NCC1CCCO1 (configuration not stated)	6%	0	16µM*	i	13%
CNS(=O)(=O)c1cccc(C(=O)NCC(c2cccs2)N2CCOCC2)c1 (configuration not stated)	10%	4	i	i	6%
Cc1ccc(S(=O)(=O)N2[C@H](c3cccc(Cl)c3)CC(=O)[C@@H]3CN(S(=O)(=O)c4ccccc4C)[C@H](c4ccc(Cl)cc4)C[C@@H]32)cc1	-2%	39	i	3.7µM*	-21%
Cc1ccc(Cl)cc1N1CCN(C(=O)Cc2ccc(-n3c(=O)[nH]c4ccsc4c3=O)cc2)CC1	18%	0	i	i	16%
O=C1C(Cc2ccccc2)Nc2ncnc(N3CCN(c4ccccc4)CC3)c2N1Cc1ccc(Cl)cc1 (configuration not stated)	-10%	-56*	i	i	-8%
CN(C)CCCN1c2ccc3ccccc3c2Sc2cccc(Cl)c21	-20%	-96*	15µM*	?	?
Oc1ccc(Br)cc1/C=N/NC(=S)NCCc1ccccc1	?	-75*	i	?	?
Cc1cc(CN(C)C(=O)c2cc(COc3ccc(F)cc3Cl)on2)n[nH]1	4%	-24	21µM*	i	-3%
Cc1ccccc1-n1c(-c2ccc(Cl)cc2)cnc1SCC(=O)NC1CCS(=O)(=O)C1 (configuration not stated)	-6%	5	18µM*	i	2%
O=C(Nc1ccc(N2CCCC2)c(Cl)c1)c1ccco1	0%	?	?	i	-17%
O=C(NC1CCN(Cc2ccccc2)CC1)c1ccccc1Cl	1%	-6	i	i	3%
CN(c1ccccc1)S(=O)(=O)c1cccc(NC(=O)CSc2nncn2C)c1	19%	8	i	i	7%
COc1ccc(C(=O)/C=C2\Sc3ccccc3N2C)cc1	-1%	-2	?	i	-7%
NC(=S)N/N=C/c1ccc(-c2cc(Cl)ccc2Cl)o1	3.2µM*	52	7.3µM*	i	?
CN1CCc2c(sc(NC(=O)c3ccco3)c2C(N)=O)C1	11%	0	i	i	9%
